According to PubChem BioAssay (EPA / NIEHS):
Some structures have more than one record in an assay (separate samples or runs), and their calls can disagree. Active and inactive are the calls of the source. How the source made its calls: active means hit-call score of the fitted dose curve at least 0.9, where 1 is the maximum; inactive means score below 0.9.

Key:
[1] = read-out: Transforming growth factor beta 1 (TGFb1), TGFB1 (gene 7040); experiment: BSK_KF3CT_TGFb1: BioMAP Diversity Plus: KF3CT Assay for Transforming growth factor beta 1 (TGFb1) Biomarker Activity (AID 2283072); conditions: primary human keratinocytes with fibroblasts; actives raise or lower the signal
Method in brief: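 Human keratinocyte plus foreskin fibroblast primary co-culture, dosed with chemical for 24 h. TGF-b1 quantified by ELISA. Activity fitted bidirectionally against DMSO negative control as baseline.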

[2] = read-out: C-C motif chemokine 2 (Homo sapiens) (UniProt P13500); experiment: BSK_KF3CT_MCP1: BioMAP Diversity Plus: KF3CT Assay for Monocyte Chemoattractant Protein 1 (MCP1/CCL2) Biomarker Activity (AID 2283073); conditions: primary human keratinocytes with fibroblasts; actives raise or lower the signal
Method in brief: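 ELISA read-out of MCP-1, 24 h post-dose, in primary human skin keratinocytes co-cultured with fibroblasts. Parallel SRB staining monitors cytotoxicity; changes fitted both directions relative to DMSO.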

[3] = read-out: Matrix Metallopeptidase 9 (MMP9), MMP9 (gene 4318); experiment: BSK_KF3CT_MMP9: BioMAP Diversity Plus: KF3CT Assay for Matrix Metallopeptidase 9 (MMP9) Biomarker Activity (AID 2283074); conditions: primary human keratinocytes with fibroblasts; actives raise or lower the signal;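 on AC50: MMP9 protein level quantified by ELISA in the co-culture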
Method in brief: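 Human keratinocyte and foreskin fibroblast co-culture exposed to chemicals for 24 h; MMP9 biomarker measured by ELISA, bidirectional fitting relative to DMSO; cytotoxicity tracked by SRB total protein staining in parallel cultures.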

[4] = read-out: urokinase plasminogen activator (uPA), PLAU (gene 5328); experiment: BSK_KF3CT_uPA: BioMAP Diversity Plus: KF3CT Assay for urokinase plasminogen activator (uPA) Biomarker Activity (AID 2283075); conditions: primary human keratinocytes with fibroblasts; actives raise or lower the signal
Method in brief: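 Primary human keratinocyte/foreskin fibroblast co-culture exposed to chemical; uPA measured by ELISA at 24 h. Bidirectional fit versus DMSO, with parallel SRB total-protein staining for cytotoxicity.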

CD40, CD40 (gene 958) [5] = experiment: BSK_LPS_CD40: BioMAP Diversity Plus: LPS Assay for CD40 Biomarker Activity (AID 2283076); conditions: primary human HUVEC with PBMC; actives raise or lower the signal
Method in brief: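 In the LPS system of human endothelial cells with peripheral blood mononuclear cells, CD40 levels were read by ELISA 24 h post-treatment. Signal changes in either direction were fitted against the DMSO baseline, with parallel SRB protein staining.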

[6] = read-out: E-selectin (Homo sapiens) (UniProt P16581); experiment: BSK_LPS_Eselectin: BioMAP Diversity Plus: LPS Assay for Eselectin Biomarker Activity (AID 2283077); conditions: primary human HUVEC with PBMC; actives raise or lower the signal
Method in brief: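 E-selectin ELISA on LPS-stimulated endothelial cell/PBMC co-cultures, read 24 h post-treatment; gains and losses fitted against DMSO. Parallel SRB staining (0.1% SRB after 10% TCA fixation, 560 nm) flags overt cytotoxicity.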

[7] = read-out: Interleukin-8 (IL8), CXCL8 (gene 3576); experiment: BSK_LPS_IL8: BioMAP Diversity Plus: LPS Assay for Interleukin-8 (IL8) Biomarker Activity (AID 2283078); conditions: primary human HUVEC with PBMC; actives raise or lower the signal
Method in brief: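 ELISA read-out of IL-8 after 24 h chemical treatment of LPS-activated endothelial/PBMC human primary co-cultures. Changes either up or down relative to DMSO; overt cytotoxicity checked by sulforhodamine B staining in parallel wells.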

[8] = BSK_LPS_SRB: Viability Assessment in the BioMAP Diversity Plus: LPS Assay (AID 2283079); conditions: primary human HUVEC with PBMC;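 further: total protein by sulforhodamine B absorbance as a cytotoxicity measure; measured one day after compound addition; fitted in both directions against DMSO so loss or gain of signal counts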
Method in brief: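 SRB viability endpoint: cells fixed with 10% TCA, stained with 0.1% SRB, read at 560 nm, 24 h post-dose. HUVEC/PBMC co-culture; signal change in either direction scored relative to DMSO.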

[9] = read-out: Interleukin-1 alpha (IL1a), IL1A (gene 3552); experiment: BSK_LPS_IL1a: BioMAP Diversity Plus: LPS Assay for Interleukin-1 alpha (IL1a) Biomarker Activity (AID 2283080); conditions: primary human HUVEC with PBMC; actives raise or lower the signal
Method in brief: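 Readout is IL-1a level by ELISA, 24 h post-dose, fitted as gain or loss relative to DMSO. System: LPS-activated human primary co-culture of vascular endothelium and peripheral blood mononuclear cells, with parallel SRB total-protein cytotoxicity.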

[10] = read-out: Monocyte Chemoattractant Protein-1 (MCP1), CCL2 (gene 6347); experiment: BSK_LPS_MCP1: BioMAP Diversity Plus: LPS Assay for Monocyte Chemoattractant Protein-1 (MCP1) Biomarker Activity (AID 2283081); conditions: primary human HUVEC with PBMC; actives raise or lower the signal;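 on AC50: secreted MCP-1 protein quantified by ELISA in culture supernatant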
Method in brief: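 Secreted MCP-1 read by ELISA at 24 h post-dosing in an LPS-activated co-culture of endothelial cells with peripheral blood mononuclear cells. Fits run in both directions, DMSO as baseline; parallel SRB staining tracks overt cytotoxicity.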

[11] = BSK_LPS_PGE2: BioMAP Diversity Plus: LPS Assay for Prostaglandin E2 (PGE2) Biomarker Activity (AID 2283082); conditions: primary human HUVEC with PBMC; actives raise or lower the signal;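 on AC50: secreted prostaglandin E2 measured by ELISA in LPS-stimulated co-culture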
Method in brief: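 HUVEC plus PBMC co-culture stimulated with LPS; secreted PGE2 quantified by ELISA 24 h after chemical dosing. Activity fitted bidirectionally against DMSO as negative control and baseline; parallel SRB total-protein staining served as cytotoxicity check.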

[12] = read-out: Macrophage colony-stimulating factor (MCSF), CSF1 (gene 1435); experiment: BSK_LPS_MCSF: BioMAP Diversity Plus: LPS Assay for Macrophage colony-stimulating factor (MCSF) Biomarker Activity (AID 2283083); conditions: primary human HUVEC with PBMC; actives raise or lower the signal
Method in brief: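 Bidirectional fitting against DMSO was applied to M-CSF levels read by ELISA at 24 h post-dose. The system pairs human umbilical vein endothelium with peripheral blood mononuclear cells; parallel SRB staining tracked cytotoxicity.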

[13] = read-out: Tissue Factor, F3 (gene 2152); experiment: BSK_LPS_TissueFactor: BioMAP Diversity Plus: LPS Assay for Tissue Factor Biomarker Activity (AID 2283084); conditions: primary human HUVEC with PBMC; actives raise or lower the signal
Method in brief: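 Compound was added to an endothelial cell/PBMC co-culture, and after 24 h tissue factor (CD142) was read by ELISA. Gain or loss of signal was fitted against a DMSO baseline, and parallel SRB staining (560 nm) tracked overt cytotoxicity.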

[14] = read-out: Tumor necrosis factor (Homo sapiens) (UniProt P01375); experiment: BSK_LPS_TNFa: BioMAP Diversity Plus: LPS Assay for Tumour Necrosis Factor alpha (TNFa) Biomarker Activity (AID 2283085); conditions: primary human HUVEC with PBMC; actives raise or lower the signal
Method in brief: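 Human umbilical vein endothelial cells co-cultured with PBMC were exposed to test chemical and TNFa measured by ELISA 24 h after dosing. Bidirectional curve fitting was done relative to DMSO as negative control and baseline.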

[15] = read-out: Vascular cell adhesion molecule 1 (VCAM1), VCAM1 (gene 7412); experiment: BSK_LPS_VCAM1: BioMAP Diversity Plus: LPS Assay for Vascular cell adhesion molecule 1 (VCAM1) Biomarker Activity (AID 2283086); conditions: primary human HUVEC with PBMC; actives raise or lower the signal
Method in brief: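 Human umbilical vein endothelial cells co-cultured with peripheral blood mononuclear cells under LPS stimulation were exposed to test chemical for 24 h. VCAM-1 levels were then measured by ELISA, with bidirectional curve fitting relative to DMSO as negative control and baseline.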

CD40, CD40 (gene 958) [16] = experiment: BSK_SAg_CD40: BioMAP Diversity Plus: SAg Assay for CD40 Biomarker Activity (AID 2283088); conditions: primary human HUVEC with PBMC; actives raise or lower the signal
Method in brief: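 CD40 is measured by fluorescence ELISA in an endothelial/PBMC primary human co-culture at 24 h post-dose. Fitting is bidirectional, DMSO baseline. Parallel SRB staining (560 nm) flags cytotoxicity.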

CD69, CD69 (gene 969) = experiment: BSK_SAg_CD69: BioMAP Diversity Plus: SAg Assay for CD69 Biomarker Activity (AID 2283089); conditions: primary human HUVEC with PBMC; actives raise or lower the signal;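 further: cell surface CD69 protein quantified by ELISA with fluorescence detection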
Method in brief: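 Values derive from bidirectional fitting relative to DMSO vehicle. Cells: umbilical vein endothelium plus peripheral blood mononuclear cells, treated 24 h before fluorescent ELISA for CD69.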

[17] = read-out: Monocyte Chemoattractant Protein-1 (MCP1), CCL2 (gene 6347); experiment: BSK_SAg_MCP1: BioMAP Diversity Plus: SAg Assay for Monocyte Chemoattractant Protein-1 (MCP1) Biomarker Activity (AID 2283090); conditions: primary human HUVEC with PBMC; actives raise or lower the signal
Method in brief: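 MCP-1 levels in the endothelial–PBMC SAg co-culture were quantified by ELISA at 24 h post-dosing; both increases and decreases versus DMSO scored. Cytotoxicity monitored by SRB total protein in parallel cultures.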

CD38, CD38 (gene 952) = experiment: BSK_SAg_CD38: BioMAP Diversity Plus: SAg Assay for CD38 Biomarker Activity (AID 2283087); conditions: primary human HUVEC with PBMC; actives raise or lower the signal
Method in brief: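 Fluorescence ELISA of cell-surface CD38 served as the read-out, with either increase or decrease fitted against DMSO controls. Cells were a human umbilical vein endothelium plus PBMC co-culture under SEB/TSST-1 stimulation, measured 24 h after dosing.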

Measured: AC50

Chain of Tumor necrosis factor (Homo sapiens) (P01375 whole entry, looked up): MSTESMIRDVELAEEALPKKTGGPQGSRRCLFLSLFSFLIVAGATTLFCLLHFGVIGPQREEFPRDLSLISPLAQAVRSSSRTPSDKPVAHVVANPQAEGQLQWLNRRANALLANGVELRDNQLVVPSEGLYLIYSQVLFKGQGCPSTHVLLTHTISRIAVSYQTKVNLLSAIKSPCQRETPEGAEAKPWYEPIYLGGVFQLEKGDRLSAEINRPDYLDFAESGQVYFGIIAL
Chain of E-selectin (Homo sapiens) (P16581 whole entry, looked up): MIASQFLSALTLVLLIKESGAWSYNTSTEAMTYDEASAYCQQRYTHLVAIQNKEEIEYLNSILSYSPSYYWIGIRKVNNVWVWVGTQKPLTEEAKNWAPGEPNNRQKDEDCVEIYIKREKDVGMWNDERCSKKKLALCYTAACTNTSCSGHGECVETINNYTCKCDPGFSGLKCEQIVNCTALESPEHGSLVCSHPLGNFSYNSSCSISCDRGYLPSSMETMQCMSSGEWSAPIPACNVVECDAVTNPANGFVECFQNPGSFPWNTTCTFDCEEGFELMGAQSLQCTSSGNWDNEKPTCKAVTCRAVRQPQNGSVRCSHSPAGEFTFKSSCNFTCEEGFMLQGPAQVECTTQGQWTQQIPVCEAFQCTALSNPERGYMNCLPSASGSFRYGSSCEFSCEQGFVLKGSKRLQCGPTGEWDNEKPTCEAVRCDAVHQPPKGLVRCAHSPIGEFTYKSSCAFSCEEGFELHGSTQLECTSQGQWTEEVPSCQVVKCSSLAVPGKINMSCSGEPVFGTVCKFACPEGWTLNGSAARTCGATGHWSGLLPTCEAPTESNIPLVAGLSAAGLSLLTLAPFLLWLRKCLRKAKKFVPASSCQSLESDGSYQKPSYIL

CCCOCC(=Nc1ccc(Cl)cc1C(F)(F)F)n1ccnc1
active: [1] 31.1 µM | [2] 31.3 µM | [3] 28 µM | [4] 33.2 µM | CD40, CD40 (gene 958) [5] 22.3 µM | [6] 16.2 µM | [7] 32.5 µM | [8] 31.4 µM | [9] 31.8 µM | [10] 33.3 µM | [12] 20.9 µM | [13] 29.2 µM | [14] 31.3 µM | [15] 29 µM | CD40, CD40 (gene 958) [16] 18.1 µM | CD69, CD69 (gene 969) 18.9 µM | [17] 26 µM
inactive: [11]

N#CSCSC#N
active: [1] 5.17 µM | [2] 5.31 µM | [3] 6.04 µM | [4] 6.91 µM | [6] 6.28 µM | [7] 5.94 µM | [8] 5.37 µM | [9] 5.46 µM | [10] 10.6 µM | [11] 5.66 µM | [12] 5.23 µM | [14] 3.89 µM | [15] 5.56 µM | CD38, CD38 (gene 952) 5.28 µM | CD40, CD40 (gene 958) [16] 7.73 µM | CD69, CD69 (gene 969) 7.16 µM | [17] 11.9 µM
inactive: [13]

C[Si](Cn1cncn1)(c1ccc(F)cc1)c1ccc(F)cc1
active: [6] 15 µM | [11] 1.62 µM | [12] 14.7 µM | CD40, CD40 (gene 958) [16] 27 µM | [17] 28.9 µM
not listed: CD40, CD40 (gene 958) [5] | CD69, CD69 (gene 969) | CD38, CD38 (gene 952)
inactive: all other assays above

CN(C)[C@@H]1C(=O)C(C(N)=O)=C(O)[C@@]2(O)C(=O)C3=C(O)c4c(O)cccc4[C@@](C)(O)[C@H]3[C@H](O)[C@@H]12
active: [14] 14.7 µM
inactive: [1] | [2] | [3] | [4] | [6] | [7] | [8] | [9] | [10] | [11] | [12] | [13] | [14] | [15] | CD38, CD38 (gene 952) | CD40, CD40 (gene 958) [16] | [17]

CCCOc1nn(C(=O)NS(=O)(=O)c2ccccc2C(=O)OC)c(=O)n1C
active: [3] 0.103 µM | [7] 0.907 µM
not listed: CD40, CD40 (gene 958) [5] | [15] | CD69, CD69 (gene 969)
inactive: all other assays above

Nc1c(Cl)cc([N+](=O)[O-])cc1Cl
not listed: CD40, CD40 (gene 958) [5] | CD69, CD69 (gene 969) | CD38, CD38 (gene 952)
inactive: all other assays above
